Data as given in the supplement of paper PMC6555819.

What was measured:
Assay in all cases: PBM binding z-score (relative to random genomic background probes); higher = stronger binding; sequences stand for … in GC…GCGATTGACAGCGTAGAATGAAGG
[1] = system: FXR:RXRa (NR concentration 270 nM, RXRa partner concentration 90 nM)
Summary of the method: (§1)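 The probes on custom Agilent 4×180K protein-binding microarrays were double-stranded, with 34-nt variable regions bearing direct-repeat seeds, single-nucleotide variants, half-site ablations and random human genomic background sequences. Incubation lasted 1 h with ligand-free nuclear receptor dimers in PBS pH 7.4, 2% milk, 0.02% Triton X-100, 1 mM DTT, 0.2 mg/mL BSA and 0.4 mg/ml salmon testes DNA. Antibodies against each partner (one per run) detected bound dimers, and fluorescence scans were regression-normalized. Binding z-scores take the random background probes as reference.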

[2] = system: LXRa:RXRa (NR concentration 270 nM, RXRa partner concentration 90 nM)
Summary of the method: as §1

[3] = system: LXRa homodimer (NR concentration 270 nM)
Summary of the method: as §1

[4] = system: LXRb:RXRa (NR concentration 270 nM, RXRa partner concentration 90 nM)
Summary of the method: as §1

[5] = system: LXRb homodimer (NR concentration 270 nM)
Summary of the method: as §1

[6] = system: PPARa:RXRa (NR concentration 270 nM, RXRa partner concentration 90 nM)
Summary of the method: as §1

[7] = system: PPARg:RXRa (NR concentration 180 nM, RXRa partner concentration 90 nM)
Summary of the method: as §1

[8] = system: PPARg:RXRa 270nM:90nM, anti-RXR (NR concentration 270 nM, RXRa partner concentration 90 nM)
Summary of the method: as §1

[9] = system: PPARg:RXRa 30nM:10nM, anti-RXR (NR concentration 30 nM, RXRa partner concentration 10 nM)
Summary of the method: as §1

[10] = system: PPARg:RXRa 90nM:30nM, anti-RXR (NR concentration 90 nM, RXRa partner concentration 30 nM)
Summary of the method: as §1

[11] = system: PPARg:RXRa DBDmut IVT, anti-RXR (DBD mutation: RXRa K156A/R161A, NR concentration 270 nM, RXRa partner concentration 90 nM)
Summary of the method: as §1

[12] = system: PPARg:RXRa IVT, anti-PPARg (NR concentration 270 nM, RXRa partner concentration 90 nM)
Summary of the method: as §1

[13] = system: PPARg DBDmut:RXRa IVT, anti-PPARg (DBD mutation: PPARg1 K132A/R137A, NR concentration 270 nM, RXRa partner concentration 90 nM)
Summary of the method: as §1

[14] = system: PPARg DBDmut IVT, anti-PPARg (DBD mutation: PPARg1 K132A/R137A, NR concentration 270 nM)
Summary of the method: as §1

[15] = system: PPARg homodimer (NR concentration 180 nM)
Summary of the method: as §1

[16] = system: PXR:RXRa (NR concentration 270 nM, RXRa partner concentration 90 nM)
Summary of the method: as §1

[17] = system: PXR homodimer (NR concentration 270 nM)
Summary of the method: as §1

[18] = system: RARa:RXR (NR concentration 270 nM, RXRa partner concentration 90 nM)
Summary of the method: as §1

[19] = system: RARa homodimer (NR concentration 270 nM)
Summary of the method: as §1

[20] = system: RARb:RXRa (NR concentration 270 nM, RXRa partner concentration 90 nM)
Summary of the method: as §1

Sequence	PBM binding z-score [1]	PBM binding z-score [2]	PBM binding z-score [3]	PBM binding z-score [4]	PBM binding z-score [5]	PBM binding z-score [6]	PBM binding z-score [7]	PBM binding z-score [8]	PBM binding z-score [9]	PBM binding z-score [10]	PBM binding z-score [11]	PBM binding z-score [12]	PBM binding z-score [13]	PBM binding z-score [14]	PBM binding z-score [15]	PBM binding z-score [16]	PBM binding z-score [17]	PBM binding z-score [18]	PBM binding z-score [19]	PBM binding z-score [20]
ATCTCTAGGTAAAGATAGATCAGTGAATGCAAAT	0.447	0.581	0.166	0.000708	0.387	0.00369	0.763	0.278	0.36	0.457	1.89	1.61	0.429	1.24	-0.283	-0.396	0.0363	-0.0575	1.14	-0.27
ATCTCTAGGTGACAAGTTCAGTGAAAGAGAGGAC	0.297	0.503	0.114	0.645	0.171	2.58	3.19	3.1	1.46	2.43	4.9	4.99	1.89	2.47	0.963	1.33	1.38	0.974	0.324	2.12
TCGAGTAGGTTAGGGGCATTCTGAATGGCGTCGA	0.16	0.0463	-0.301	0.694	-0.421	1.08	0.543	2.02	1.09	1.41	2.23	1.58	-0.74	-0.137	0.496	0.244	0.106	0.337	-0.415	0.807
GATCCAGGGTCAAGGCCAGAGTACGCGTATTGAT	6.77	4.23	-0.34	3.91	-0.536	5.78	5.86	5.78	2.2	4.41	2.29	3.75	0.299	0.301	2.21	4.33	0.0901	5.29	0.437	4.49
TGTCAAAGTTCAAAGGTATCGTAAGTATCCACAC	6.52	6.21	4.75	3.88	1.73	5.28	7.79	7.23	4.93	6.44	-0.2	3.95	0.81	1.08	2.53	5.14	4.92	4.95	1.12	4.91
GGAACGAGGGCAAAGTTGATAACATCTGTCGACG	1.57	1.1	-0.134	1.12	-0.18	4.13	7.22	7.08	6.1	7.67	3.83	4.15	0.399	0.51	1.5	1.23	0.336	1.49	0.102	2.25
GGAACGAGGGCACAGTTGATAGCATCTGTCGACG	0.318	0.136	-0.684	-0.053	-0.903	1.95	3.25	3.63	1.56	3.28	3.74	3.92	0.579	-0.629	0.434	0.227	-0.335	0.367	-0.231	2.02
GCTTACGTGTCAAAGGTTATAGCATGAATAGAAT	3.42	3.02	-0.0204	2.94	-0.0977	5.34	9.21	8.05	7.61	9.07	1.72	3.96	0.407	0.944	3.44	2.98	-0.204	4.56	0.318	2.14
